PubChem BioAssay (NCATS)
Records with an inconclusive call do not appear. Entries that show only a call come without a potency. Activity calls are given as the source filed them. Calls follow the shape of the dose curve; as a rule, active = well fitted inhibition curve with a large enough effect; inconclusive = small, poorly fitted or top-dose-only effect; inactive = no such curve, though single readings can be large or run the other way.

Assay: Confirmatory qHTS for small molecule stabilizers of the endoplasmic reticulum resident proteome: Secreted ER Calcium Modulated Protein (SERCaMP) assay (AID 1508628); also: nearly all actives have a fitted effect of over 40% in size
Conditions: SERCaMP secreted luciferase ER calcium/proteostasis reporter; series mostly up to 76.3 µM
Description: Assay Provider: Brandon K. Harvey Ph.D.
National Institute on Drug Abuse, National Institutes of Health, Baltimore, MD
Endoplasmic reticulum (ER) dysregulation is associated with human pathologies including neurodegenerative, cardiovascular, muscular, and diabetic conditions. Maintenance of ER calcium is critical for functions of the ER and its depletion can lead to loss of ER resident proteins, in a process termed exodosis. Therapeutic compounds capable of attenuating the redistribution of ER proteins under pathological conditions may slow or stop disease progression. To identify such compounds, we performed a quantitative high-throughput screen (qHTS) using the SERCaMP assay, which monitors secretion of ER resident proteins triggered by calcium depletion.
SERCaMP was initially developed as a reporter of ER calcium homeostasis using a Gaussia luciferase with a modified signal peptide and carboxy-terminus (GLuc-SERCaMP), modifications that confer secretion of the reporter in response to ER calcium depletion (Henderson et al., 2014). The assay was used to screen 9,501 compounds, including a collection of drugs approved by the FDA (US), EMA (EU), NHI (Japan), and HC (Canada) regulatory agencies (Huang et al., 2011). Since the SERCaMP reporter reflects the exodosis phenomenon (Trychta et al., 2018a), compounds identified in the screen have the potential to prevent exodosis by different mechanisms such as stabilizing ER calcium or augmenting ERS retrieval.
1. Henderson, M.J., Wires, E.S., Trychta, K.A., Richie, C.T., and Harvey, B.K. (2014). SERCaMP: a carboxy-terminal protein modification that enables monitoring of ER calcium homeostasis. Mol Biol Cell 25, 2828-2839.
2. Huang, R., Southall, N., Wang, Y., Yasgar, A., Shinn, P., Jadhav, A., Nguyen, D.T., and Austin, C.P. (2011). The NCGC pharmaceutical collection: a comprehensive resource of clinically approved drugs enabling repurposing and chemical genomics. Sci Transl Med 3, 80ps16.
3. Trychta, K.A., Back, S., Henderson, M.J., and Harvey, B.K. (2018a). KDEL Receptors Are Differentially Regulated to Maintain the ER Proteome under Calcium Deficiency. Cell Rep 25, 1829-1840 e1826.
SEQUENCE No. (1, 2, 3, etc.); […] (e.g., Cells, Incubation, Reagent, etc.); VALUE and DESCRIPTION.
1; Reagent; 5 uL; 1000 SH-SY5Y cells per wells
3; Compound; 23 nL; Control inhibitor / compound library
5; Reagent; 100 nM; Thapsigargin
7; Reagent; 1 uL; 0.5x coelenterazine
8; Detection; Luminescence; ViewLux imaging system
NOTES (numbers refer to sequence above)
1; SH-SY5Y human neuroblastoma cells stably expressing GLuc-SERCaMP (SH-SY5Y-GLuc-ASARTDL) cells were seeded in 1,536 well white tissue culture treated plates (Corning, Cat# 7464) in DMEM-high glucose-sodium pyruvate (ThermoFisher Scientific, Cat #10569) supplemented with 10% bovine growth serum (Hyclone), 10 U/ml penicillin (Gibco), 10 ug/ml streptomycin (Gibco), and 20 mM HEPES.
2; Assay plates were incubated for 5 hour at 37C in a humidified incubator containing 5% CO2.
3; qHTS libraries (23 nl, final concentrations of 1.53 uM, 7.67 uM, 38.3 uM) or controls (neutral control: DMSO, positive control: dantrolene) were added using a Kalypsis pin-tool Robotic System equipped with 1536 pinheads.
4; Cells were then incubated for 16 hours at 37C, 5% CO2.
5; Thapsigargin was added at 100 nM to deplete ER calcium stores.
6; Cells were incubated for 4 hour (37 °C, 5% CO2)
7; Gaussia luciferase in the medium was measured by adding 1 ul of 0.5x coelenterazine (final concentration 0.07x) prepared in Gaussia Luciferase Glow Assay Buffer (Pierce), without addition of the Cell Lysis Buffer Reagent.
8; Luminescence was measured using a ViewLux […] CCD imaging system (Perkin Elmer) equipped with clear filters. […] The same controls were also used for the calculation of the Z' factor, a measure of assay quality control, as previously described (Zhang et al., 1999). […]
Potency is read from the fitted curve at half-maximal effect.

Row | SMILES | Potency
1 | Cc1ccccc1/C=C/C1=NCCN1 | 11.2 µM (active)
2 | COc1ccc(CCN(C)CCc2ccc(OC)c(OC)c2)cc1OC | inactive
3 | CCCCCCCCCCCCCCC[C@H](O)[C@H](N)CO | inactive
4 | CCCCOC(=O)NS(=O)(=O)c1sc(CC(C)C)cc1-c1ccc(Cn2c(CC)nc3c(C)cc(C)nc32)cc1 | 15.8 µM (active)
5 | O=c1cc(O)cc(/C=C/c2ccc(O)c(O)c2)o1 | 20 µM (active)
6 | CCCCCCCC/C=C\CCCCCCCC(=O)NCCc1ccc(O)c(O)c1 | 5.01 µM (active)
7 | NC(N)=NC(N)=Nc1ccccc1 | inactive
8 | NC(=Nc1ccccc1)NC(=O)c1nc(Cl)c(N)nc1N | inactive
9 | O=S(=O)(c1cccc2c(Cl)cccc12)N1CCCNCC1 | inactive
10 | N#Cc1cc([N+](=O)[O-])c2sc(C(N)=O)[n+]([O-])c2c1 | inactive
11 | Cc1nc(N=Nc2ccc(S(=O)(=O)O)cc2S(=O)(=O)O)c(COP(=O)(O)O)c(C=O)c1O | inactive
12 | O=C(O)CCC(=O)N1CCCC1C(=O)O (stereo not drawn) | inactive
13 | CN1CCc2cc(Cl)c(O)cc2[C@@H](c2ccccc2)C1 | inactive
